# CYP2C9 inh = blockers of cytochrome P450 2C9 activity – biochemical, luminescence, ADME assay, primary screen | actives 20% (n = 96,000) | inhibition, % at 5 µM | P11712 | CYP2C9 Supersomes, luciferin-H conversion;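 active = blocking of liver enzyme CYP2C9 beyond about 50% at 5 µM, limit read from the data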
# Mac1 fbg inh = inhibitors of CD11b/CD18 adhesion to fibrinogen, primary screen, K562 cells, luminescence; Integrin beta-2 (Homo sapiens) + Integrin alpha-M (Homo sapiens), P05107+P11215; inhibition, % at 10 µM; actives 0.54% (n = 93,000); ATPlite luminescence; Mn2+ added to activate the integrin;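 active = primary inhibition of 50% or more at 10 µM, then 40% or more on retest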
# Mac1 fbg enh = enhancers of CD11b/CD18 adhesion to fibrinogen, primary screen, K562 cells, luminescence. activation, % at 10 µM. AID 1499, 2009. actives 0.07% (n = 93,000). ATPlite luminescence;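 active = 10 µM primary screen giving 50% or more activity, confirmed by 40% or more on retest at that dose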
# CYP2C9 activ = human CYP2C9 activators, primary screen, biochemical, luminescence; Cytochrome P450 2C9 (Homo sapiens), P11712; actives 1.4% (n = 96,000); AID 1024, 2008; recombinant CYP2C9, luciferin-H conversion; hits give high values; factor 1 = untreated enzyme, 0 = blocked; activation factor at 5 µM;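 active = activation factor of 2 or more for CYP2C9 at a 5 µM dose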
# CYP2C19 inhib = blockers of cytochrome P450 2C19 activity – biochemical, luminescence, ADME assay, primary screen. CYP2C19 Supersomes, luciferin-H EGE luminescence, 30 min. P33261. actives 21% (n = 96,000). inhibition, % at 5 µM;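 active = CYP2C19 inhibition above a set limit at 5 µM in the primary screen, cut at about 50% in these data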
# Target sequence (P33261 whole entry, looked up): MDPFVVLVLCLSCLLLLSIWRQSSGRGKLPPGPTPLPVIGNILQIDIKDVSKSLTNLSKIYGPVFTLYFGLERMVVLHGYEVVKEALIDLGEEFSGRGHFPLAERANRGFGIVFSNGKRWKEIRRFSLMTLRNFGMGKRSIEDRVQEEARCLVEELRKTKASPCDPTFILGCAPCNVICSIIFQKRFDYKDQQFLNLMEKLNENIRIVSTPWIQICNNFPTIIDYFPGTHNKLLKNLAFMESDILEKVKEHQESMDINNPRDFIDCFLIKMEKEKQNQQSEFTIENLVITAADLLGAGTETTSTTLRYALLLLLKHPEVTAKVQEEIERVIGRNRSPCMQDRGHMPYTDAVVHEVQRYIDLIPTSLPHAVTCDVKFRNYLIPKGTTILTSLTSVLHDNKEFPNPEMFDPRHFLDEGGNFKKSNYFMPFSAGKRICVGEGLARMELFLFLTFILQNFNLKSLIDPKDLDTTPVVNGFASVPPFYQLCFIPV
# CYP2C19 act = human CYP2C19 activators, primary screen, biochemical, luminescence. recombinant CYP2C19, luciferin-H EGE luminescence; hits give high values; 0 = fully inhibited enzyme, 1 = untreated enzyme. AID 1025, 2008. Cytochrome P450 2C19 (Homo sapiens), P33261. activation factor at 5 µM. 96,000 tested, under 10 active;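 active = activation factor of at least 2 at 5 µM in the primary screen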
# Hits are given with their value; n = inactive; x = no result shown. Most compounds without a hit are left out; they make up all but 28% or so of the library.
SMILES,CYP2C9 inh,Mac1 fbg inh,Mac1 fbg enh,CYP2C9 activ,CYP2C19 inhib,CYP2C19 act
COC(=O)[C@H](CCSC)NC(=O)Nc1ccc(C(C)C)cc1,n,n,n,n,n,n
CCN(CC)S(=O)(=O)c1cc(C(=O)OCC(=O)Nc2cccc(C)c2C)ccc1F,x,n,n,x,x,x
COc1ccc(S(=O)(=O)Nc2ccc(C)cc2)cc1OC,62,n,n,n,97,n
O=S(=O)(c1cc(Cl)ccc1Br)N1CCCCC1,n,n,n,3.2,96,n
Cc1cc(C(=O)O)c(=O)[nH]c1C,n,n,n,n,n,n
CC/C(=N\NC(=O)Nc1ccccc1)c1ccccc1,x,n,n,x,x,x
Cc1ccccc1N1CCN(Cc2c[nH]c3ccccc23)CC1,n,n,n,n,56.0,n
CC(C)C(c1nnnn1Cc1ccc2c(c1)OCO2)N1CCN(c2ccccc2)CC1 (stereo unspecified),n,n,n,n,n,n
O=C(Cc1ccccc1[N+](=O)[O-])NCc1ccccc1Cl,n,n,n,2.4,n,n
Cc1ccc(C(=O)C2CCN(CC(=O)Nc3nc(C)cs3)CC2)cc1,90,n,n,n,n,n
Cc1csc(SC(C)C(=O)Nc2ccc(Cl)cn2)n1 (stereo unspecified),n,n,n,n,n,n
COC(=O)CCN(c1ccccc1)S(=O)(=O)c1ccc(OC)cc1,n,n,n,n,n,n
COc1ccc(Nc2nnc(SCC(=O)c3cc(C)n(CC4CCCO4)c3C)s2)cc1 (stereo unspecified),59,n,n,n,72,n
Cn1nnc(NC(=O)C(c2ccccc2)c2ccccc2)n1,84.4,n,n,n,n,n
Cc1ccc(N2CCN(C(=O)c3ccccc3NC(=O)C3CC=CCC3C(=O)O)CC2)cc1 (stereo unspecified),n,n,n,n,51.5,n
Cc1cc(C(=O)NCCC2=CCCCC2)no1,n,n,n,n,n,n
Cc1ccc(C(c2nnnn2C2CCCCC2)N2CCN3CCCC3C2)cc1 (stereo unspecified),n,x,x,n,n,n
Cc1sc2nc(NCCO)[nH]c(=O)c2c1C,n,n,n,n,n,n
CCc1cc2c(SCC(=O)C(C#N)=C3N(C)c4ccccc4N3C)ncnc2s1,62,n,n,n,n,n
CC1Cc2nc(SCC(=O)Nc3ccc4c(c3)OCO4)n(CCc3ccccc3)c(=O)c2S1 (stereo unspecified),85,n,n,n,n,n
Cc1ccccc1OCCn1c(=O)oc2ccccc21,69.4,n,n,n,98.8,n
O=C(CN(Cc1cccs1)C(=O)CNS(=O)(=O)c1ccccc1)NCc1ccco1,n,n,n,n,52.5,n
CCOCC(=O)N1CCN(c2ccc([N+](=O)[O-])cc2)CC1,x,n,n,x,x,x
COc1ccc(Cl)cc1C(=O)CSc1nc(N)cc(N)n1,n,n,n,4.1,n,n
Cc1cc(C)n(C(=O)CCCC(=O)n2nc(C)cc2C)n1,n,n,n,n,n,n
SMILES,CYP2C9 inh,Mac1 fbg inh,Mac1 fbg enh,CYP2C9 activ,CYP2C19 inhib,CYP2C19 act
CCOC(=O)C1=C(c2ccccc2)Nc2c(c(=O)n(C)c(=O)n2C)C1c1ccc(O)c(OC)c1 (stereo unspecified),52.5,n,n,n,n,n
COc1ccc(C)cc1S(=O)(=O)Nc1ccccc1,n,n,n,n,n,n
Cc1ccc(Cl)c2c1NC(=O)C2(O)CC(=O)c1ccc(Br)cc1 (stereo unspecified),n,n,n,n,61,n
CC(=O)N1CCc2cc(Br)cc(S(=O)(=O)N3CCN(C(=O)c4ccco4)CC3)c21,59,n,n,n,n,n
CCC(C)[C@H](NC(=O)NCc1ccccc1Cl)C(=O)O (stereo partly specified),n,n,n,n,n,n
O=C(NC1CCCCCCC1)c1c(O)c2ccccc2[nH]c1=O,n,n,n,n,n,n
O=C(O)c1ccc(NC(CSCc2cccc(F)c2)C(=O)O)c([N+](=O)[O-])c1 (stereo unspecified),61.9,n,n,n,n,n
CC(CN1CCCCC1)OC(=O)C(C)(c1ccccc1)c1ccccc1 (stereo unspecified),68,n,n,n,54,n
COC(=O)c1[nH]c2cccc(OC)c2c1NC(=O)CCN1CCC(C)CC1,n,n,n,n,n,n
NS(=O)(=O)c1ccc(NC(=S)NCc2ccccc2Cl)cc1,x,n,n,x,x,x
CCOC(=O)NCc1ccc(S(=O)(=O)Nc2ccccc2C)cc1,n,n,n,n,69,n
Cc1ccc(CNC(=O)C2CCN(S(=O)(=O)N3CCOCC3)CC2)cc1,n,n,n,n,n,n
CN(CCOC(=O)c1ccco1)Cc1ccccc1,n,n,n,n,n,n
CC12C(=O)N(Cc3ccco3)C(=O)C1C1c3ccccc3C2c2ccccc21 (stereo unspecified),n,n,n,n,57,n
COc1ccc(CCN2C(=O)CC(Sc3ncccc3C(=O)O)C2=O)cc1OC (stereo unspecified),n,x,x,n,n,n
Cc1nc(SCC(=O)N(C)Cc2ccco2)c2c(C)c(C)sc2n1,88,n,n,n,68,n
CCOC(=O)n1c(=O)n(Cc2ccccc2)c2ccccc21,n,n,n,n,70.3,n
Cc1cc(C)c(S(=O)(=O)N2CCCCC2)c(C)c1N(C)S(=O)(=O)c1ccc(Cl)cc1,x,n,n,x,x,x
Cn1c2c(c(=O)n(C)c1=O)C(c1cc3c(cc1Br)OCO3)CC(=O)N2 (stereo unspecified),n,n,n,n,n,n
CC(=O)c1cc(F)c(N2CCN(C(=O)c3ccco3)CC2)cc1C,n,n,n,n,60,n
NS(=O)(=O)c1ccc(CCNC(=O)COC(=O)C2CCCN2C(=O)c2cccs2)cc1 (stereo unspecified),n,n,n,n,75,n
CC(/C=C/c1ccc2c(c1)OCO2)=N/NC(=O)c1ccc(C)nc1,x,n,n,x,x,x
CCc1nnc(NC(=O)CCC(=O)N2CCN(CCOc3ccc(C)cc3)CC2)s1,n,n,n,n,n,n
Cc1ccc(-c2nnc(SCC(=O)Nc3ccc(N4CCOCC4)cc3)o2)cc1,n,x,x,n,n,n
Cc1ccc(C)c(N(C)C(=O)COc2cc(=O)n(C)c3ccccc23)c1,n,n,n,n,n,n
Cc1ccc(N=C(NO)c2nonc2N)cc1,n,n,n,n,n,n
C#CC1CN(Cc2ccccc2)CC(C#C)N1C (stereo unspecified),n,x,x,n,n,n
